Our source for the outcome and AC50 values is PubChem BioAssay (EPA / NIEHS).

For orientation: AC50 means the midpoint of the concentration-response curve, whichever way the signal moves.

Test [1] is described as follows: ACEA_ER_80hr: ACEA Biosciences xCELLigence Real-Time Cell Analysis on Estrogen Receptor Agonism for Proliferation (AID 2282667; active = hit-call score of the fitted dose curve at least 0.9, where 1 is the maximum). As to conditions: T47D proliferation, impedance (xCELLigence), 80 h. A digest of the protocol: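 Real-time electrical impedance tracked growth of the human breast line T47D, with the 80 h post-dosing value used. Dosing spanned eight 1:4 steps down from a 100 uM final top concentration, run in duplicate.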

Test [2] is described as follows: ATG_CRE_CIS: Attagene CIS-FACTORIAL HepG2 Assay for human cAMP Responsive Element (CRE) binding protein 3 (AID 2282926). To be noted: HepG2 CRE cis-reporter, Attagene multiplexed mRNA; actives raise or lower the signal. A digest of the protocol: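 Assay format: transient reporter transfection of HepG2, 24 h treatment, total RNA isolation with DNase I step. Reporter abundance read by fluorescence after PCR and capillary separation; DMSO-normalised gain or loss fitting.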

Test [3] deals with CCAAT/enhancer-binding protein beta (Homo sapiens) (UniProt P17676). Briefly: ATG_C_EBP_CIS: Attagene CIS-FACTORIAL HepG2 Assay for human CCAAT/Enhancer Binding Protein (C/EBP) beta (AID 2282927). As to conditions: HepG2 Attagene cis-factorial transcription factor reporter; actives raise or lower the signal. In outline: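 HepG2, transient MRTU transfection, 24 h treatment. RT-PCR plus CE fluorescence; DMSO negative control, bidirectional fit.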

The nature of test [4]: ATG_CMV_CIS: Attagene CIS-FACTORIAL HepG2 Assay for human CMV (Internal Marker) (AID 2282928).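 Note: endpoint acts as a background internal control marker rather than a target.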 To be noted: HepG2 CMV promoter reporter, transcription factor profiling; actives raise or lower the signal. In outline:
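Reporter transcripts from transfected HepG2 cells are isolated after 24 h of chemical dosing, reverse-transcribed and amplified. Fragments labeled with 6-FAM are cut with HpaI and quantified by capillary electrophoresis; DMSO defines baseline.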

A short description of test [5]: ATG_DR4_LXR_CIS: Attagene CIS-FACTORIAL HepG2 Assay for human Liver X Receptor (LXR), DR4 submotif (AID 2282929). As to conditions: HepG2 Attagene DR4 cis-reporter, mRNA transcription; actives raise or lower the signal. A digest of the protocol: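 Transiently transfected HepG2 liver cells; cis-regulated reporters; 24 h dosing. RT-PCR plus CE read-out of reporter mRNA. DMSO baseline, bidirectional curve fitting.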

For test [6], the target named is Aryl hydrocarbon receptor (Homo sapiens) (UniProt P35869). Briefly: ATG_Ahr_CIS: Attagene CIS-FACTORIAL HepG2 Assay for human Aryl Hydrocarbon Receptor (Ahr) (AID 2282930). To be noted: HepG2 AhR cis-factorial reporter transcription; actives raise or lower the signal. A digest of the protocol:
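Endogenous factor activity is tracked through cis-promoter reporter units transfected into HepG2 cells. Transcript levels at 24 h are read by fluorescent RT-PCR and capillary electrophoresis, with activity in either direction scored relative to DMSO.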

Test [7] can be described thus: ATG_AP_2_CIS: Attagene CIS-FACTORIAL HepG2 Assay for human Activator Protein 2 (AP-2) (AID 2282932). As to conditions: HepG2 AP-2 cis-reporter, Attagene transcription factor profiling; actives raise or lower the signal. In outline: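 Liver-derived HepG2 line, cis-reporter system measuring endogenous factors; 24 h dosing; reporter mRNA detected by fluorescent RT-PCR and capillary electrophoresis.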

The target of test [8] is Retinoic acid receptor alpha (Homo sapiens) (UniProt P10276). Briefly: ATG_DR5_RAR_CIS: Attagene CIS-FACTORIAL HepG2 Assay for human Retinoic Acid Receptor Alpha (RARE), DR5 submotif (AID 2282934).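 For AC50: reporter responds to endogenous RAR alpha beta and gamma in HepG2 not RARA alone.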 As to conditions: HepG2 Attagene cis-factorial RARE DR5 reporter, mRNA; actives raise or lower the signal. A digest of the protocol: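 After 24 h of chemical exposure, transiently transfected HepG2 cells were lysed for total RNA; the DR5-regulated reporter transcript was quantified via RT-PCR and capillary electrophoresis, with activity fitted bidirectionally against DMSO.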

A short description of test [9]: ATG_BRE_CIS: Attagene CIS-FACTORIAL HepG2 Assay for human Bone Morphogenetic Protein (BMP) Response Element (BRE) (AID 2282933). As to conditions: HepG2 BMP response element reporter, Attagene transcription factor profiling; actives raise or lower the signal. In outline: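 A HepG2 multiplex reporter system measured inducible reporter mRNA 24 h post-dosing. Detection: RT-PCR, 6-FAM primer extension, HpaI digestion, capillary electrophoresis. Activity fitted bidirectionally relative to DMSO.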

Test [10] is described as follows: ATG_AP_1_CIS: Attagene CIS-FACTORIAL HepG2 Assay for human Activator Protein 1 (AP-1) (AID 2282931). As to conditions: HepG2 Attagene cis-factorial AP-1 reporter mRNA; actives raise or lower the signal. A digest of the protocol: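 We transfected HepG2 cells transiently with a set of cis-regulated reporter transcription units, dosed them for 24 h, and quantified reporter mRNA via RT-PCR and capillary electrophoresis, scoring gain or loss of signal relative to DMSO.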

SMILES strings stand for the structures. Records with an inconclusive call do not appear. Calls of active or inactive are those of the source. Rule for the calls, unless noted: active = hit-call score of the fitted dose curve at least 0.9, where 1 is the maximum; inactive = score below 0.9.

Chain of Retinoic acid receptor alpha (Homo sapiens) (P10276 whole entry, looked up): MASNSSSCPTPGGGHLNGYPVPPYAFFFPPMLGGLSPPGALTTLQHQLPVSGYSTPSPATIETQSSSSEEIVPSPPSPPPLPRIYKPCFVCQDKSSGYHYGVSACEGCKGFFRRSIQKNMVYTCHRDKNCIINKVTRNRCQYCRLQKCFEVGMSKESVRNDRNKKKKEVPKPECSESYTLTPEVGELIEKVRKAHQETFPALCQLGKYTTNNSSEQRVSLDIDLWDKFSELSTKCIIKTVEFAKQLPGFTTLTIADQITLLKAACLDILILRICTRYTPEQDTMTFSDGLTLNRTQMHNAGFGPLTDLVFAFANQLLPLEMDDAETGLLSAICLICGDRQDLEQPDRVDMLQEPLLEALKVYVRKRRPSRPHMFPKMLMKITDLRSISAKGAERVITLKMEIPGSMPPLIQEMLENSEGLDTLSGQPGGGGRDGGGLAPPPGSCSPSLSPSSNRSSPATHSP
Chain of Aryl hydrocarbon receptor (Homo sapiens) (P35869 whole entry, looked up): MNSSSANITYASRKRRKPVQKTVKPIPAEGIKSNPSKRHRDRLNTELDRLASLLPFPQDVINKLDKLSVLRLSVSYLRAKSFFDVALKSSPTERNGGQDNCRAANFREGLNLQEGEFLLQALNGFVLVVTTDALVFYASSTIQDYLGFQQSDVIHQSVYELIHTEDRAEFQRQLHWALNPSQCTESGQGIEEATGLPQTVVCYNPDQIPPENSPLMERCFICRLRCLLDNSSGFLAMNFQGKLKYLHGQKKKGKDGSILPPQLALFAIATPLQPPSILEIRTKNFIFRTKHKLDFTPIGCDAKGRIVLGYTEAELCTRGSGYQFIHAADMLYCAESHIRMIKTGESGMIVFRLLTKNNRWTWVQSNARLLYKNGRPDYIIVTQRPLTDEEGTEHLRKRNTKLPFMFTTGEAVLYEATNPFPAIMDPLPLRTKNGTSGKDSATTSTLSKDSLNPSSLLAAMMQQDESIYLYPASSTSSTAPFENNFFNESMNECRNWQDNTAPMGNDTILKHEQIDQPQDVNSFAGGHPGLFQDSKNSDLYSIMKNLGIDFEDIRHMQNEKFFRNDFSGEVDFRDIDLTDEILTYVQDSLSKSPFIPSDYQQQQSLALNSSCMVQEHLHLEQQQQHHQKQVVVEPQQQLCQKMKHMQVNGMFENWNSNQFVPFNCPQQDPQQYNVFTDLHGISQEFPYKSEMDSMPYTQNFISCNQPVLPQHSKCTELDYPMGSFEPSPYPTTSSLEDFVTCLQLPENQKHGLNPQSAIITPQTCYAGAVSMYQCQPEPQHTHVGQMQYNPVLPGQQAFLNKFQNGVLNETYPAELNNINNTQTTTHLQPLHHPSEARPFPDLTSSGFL
Chain of CCAAT/enhancer-binding protein beta (Homo sapiens) (P17676 whole entry, looked up): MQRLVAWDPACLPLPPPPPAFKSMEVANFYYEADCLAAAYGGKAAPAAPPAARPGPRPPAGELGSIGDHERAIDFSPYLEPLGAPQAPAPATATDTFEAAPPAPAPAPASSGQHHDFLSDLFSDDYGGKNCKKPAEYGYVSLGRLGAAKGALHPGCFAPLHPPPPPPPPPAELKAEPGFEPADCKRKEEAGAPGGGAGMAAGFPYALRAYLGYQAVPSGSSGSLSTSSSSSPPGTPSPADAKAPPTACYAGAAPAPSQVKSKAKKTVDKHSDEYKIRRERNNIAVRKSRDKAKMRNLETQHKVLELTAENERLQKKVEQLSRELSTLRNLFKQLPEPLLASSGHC

As to `CN(C)Cc1cc(CN(C)C)c(O)c(CN(C)C)c1`, the compound was classed as inactive in test [1], in test [2], in test [3], in test [4], in test [5] and in [6]. Further, the outcome in test [7] and in test [8] was inactive.
As to `CCCCCCCCCCCC(C)=O`, the compound was classed as inactive in test [1], in test [2], in test [3], in test [6] and in [9]. For the same compound, the concentration at half-maximal activity (AC50) in test [4] is 124 µM (active); in test [5], 136 µM (active); in test [8], 69.4 µM (active).
For the compound `OCCCc1ccccc1`, the compound was classed as inactive in test [1], in [2], in test [3], in test [4], in test [5] and in test [6]. For the same compound, the compound was classed as inactive in test [7], in test [9] and in [8].
`O=c1c(O)c(-c2ccc(O)cc2O)oc2cc(O)cc(O)c12`: the half-maximal activity concentration (AC50) in test [1] is 47.5 µM (active). In addition, the call in test [2], in [3], in test [4], in test [5], in [6] and in test [7] was inactive. Moreover, the compound was classed as inactive in [8].
Take `CC(C)=CCl`: the call in test [1], in test [2], in test [3], in test [4], in [5] and in [6] was inactive. For the same compound, the compound was classed as inactive in [7], in test [9] and in [8].
For the compound `CC(Cl)COP(=O)(OCC(C)Cl)OCC(C)Cl` (stereo not given), the outcome in [1], in test [2], in test [3], in test [4], in test [5] and in test [6] was inactive. In addition, the compound was called inactive in [7], in test [9] and in test [8].
On to `CC(C)CCOCc1ccccc1`, for which the result in [1], in test [2], in [3], in [4], in test [5] and in [6] was inactive. In addition, the compound was called inactive in test [7], in test [9] and in test [8].
Regarding `NC(=O)Nc1ccccc1`, the compound was called inactive in [1], in [2], in test [3], in [4], in [5] and in test [6]. In addition, the outcome in [7], in test [9] and in [8] was inactive.
For `CC/C=C\CCOC(=O)c1ccccc1O`, the compound was called inactive in test [1], in [2], in [3], in [4], in test [5] and in [6]. For the same compound, the outcome in [7], in test [9] and in test [8] was inactive.
On to `COc1cc(C)ccc1O`, for which the compound was called inactive in test [1], in test [2], in test [3], in [4], in [5] and in test [6]. The compound was called inactive in [7], in test [9] and in test [8].
Consider `O=C(OCCc1ccccc1)c1ccccc1`, for which the compound was classed as inactive in [1], in test [2], in [3], in test [4], in [5] and in [6]. The result in [10], in test [9] and in test [8] was inactive.
Consider `CC(C)c1ccc(O)c(C(C)C)c1`, for which the call in test [1], in [2], in [3], in test [4], in [5] and in [6] was inactive. Besides, the result in [10] and in test [8] was inactive.
Consider `CCCCCCCCCC[N+](C)(CCCCCCCCCC)CCC[Si](OC)(OC)OC`, for which the call in [1], in test [4], in test [5], in test [6] and in test [9] was inactive. The AC50 was 17.5 µM (active) in test [2], 18.2 µM (active) in test [3], 15.3 µM (active) in [7] and 16.9 µM (active) in test [8].
Turning to `CCCCCCCCCCCCCc1ccccc1`, the outcome in [1], in [2], in [3], in test [4], in test [5] and in test [6] was inactive. Besides, the outcome in [7], in test [9] and in test [8] was inactive.
With `Oc1ccc(/C=C/c2cc(O)cc(O)c2)cc1`, the call in test [1], in [2], in test [3], in test [6], in [7] and in test [9] was inactive. The compound was classed as inactive in test [8]. The AC50 in [4] was 22.7 µM (active); in [5] it was 100 µM (active).
For `CC(C)(C)NC(=O)[C@H]1CC[C@H]2[C@@H]3CC[C@H]4NC(=O)C=C[C@]4(C)[C@H]3CC[C@]12C`, the compound was classed as inactive in test [1], in test [2], in [3], in test [4], in test [5] and in test [10]. The call in test [9] and in [8] was inactive.
For the compound `CCCc1ccc(O)c(OC)c1`, the compound was called inactive in [1], in test [2], in test [3], in test [4], in test [10] and in test [7]. Also, the result in test [9] and in [8] was inactive. Moreover, the AC50 in [5] was 33.8 µM (active).
Regarding `CC(=O)CC(=O)Nc1ccccc1C`, the result in [1], in test [2], in [3], in test [4], in test [5] and in test [10] was inactive. The compound was classed as inactive in [7], in [9] and in [8].
Consider `CC=C(C)C=CC=C(C)C`, for which the result in [1], in test [2], in test [3], in test [4], in [5] and in [10] was inactive. Further, the outcome in [7], in test [9] and in test [8] was inactive.
With `CC1(C)CC(O)CC(C)(C)N1[O]`, the result in [1], in [2], in [3], in test [5], in [9] and in test [8] was inactive. Further, in [4], the AC50 is 26.2 µM (active).
`CC(C)CO`: the call in [1], in test [2], in test [3], in [4], in test [5] and in test [10] was inactive. In addition, the compound was classed as inactive in test [7], in test [9] and in test [8].
With `CC1CC(=O)CC(C)(C)C1` (stereo not given), the outcome in [1], in test [2], in test [3], in test [4], in test [5] and in [7] was inactive. Besides, the outcome in test [9] and in [8] was inactive.
Turning to `COC(=O)C=Cc1ccccc1`, the compound was classed as inactive in [1], in test [2], in [3], in test [4], in test [5] and in test [10]. In addition, the call in [7], in [9] and in test [8] was inactive.
With `CCCSSCCC`, the outcome in test [1], in [2], in test [3], in test [4], in test [5] and in test [10] was inactive. For the same compound, the result in test [7], in [9] and in test [8] was inactive.
Take `CC(C)c1ccc2ncccc2c1`: the compound was called inactive in [1], in test [2], in test [3], in [5], in [10] and in test [7]. For the same compound, the compound was called inactive in test [8]. Moreover, the AC50 in test [4] was 53.5 µM (active).
`C[N+](C)(C)CCCNS(=O)(=O)C(F)(F)C(F)(F)C(F)(F)C(F)(F)C(F)(F)C(F)(F)C(F)(F)C(F)(F)F`: the compound was classed as inactive in test [1], in [2], in test [3], in test [5], in test [10] and in [7]. The compound was classed as inactive in test [9] and in test [8]. Further, in test [4], the half-maximal activity concentration (AC50) was 55.4 µM (active).
